# LmPK inhibitor: qHTS Assay for Inhibitors of Leishmania Mexicana Pyruvate Kinase (LmPK) | purified LmPK, Kinase-Glo ATP luminescence, 1 h | 290,000 tested, 0.37% active | Q27686 | Potency, µM (top dose mostly 57.5 µM), inactives show at the top dose activity change, negative = inhibition, hits mostly inhibitors; note: potency is the fitted concentration of half-maximal effect; % is set by controls: 0 for no effect and ±100 for the full control effect
# Target sequence (Q27686 whole entry, looked up): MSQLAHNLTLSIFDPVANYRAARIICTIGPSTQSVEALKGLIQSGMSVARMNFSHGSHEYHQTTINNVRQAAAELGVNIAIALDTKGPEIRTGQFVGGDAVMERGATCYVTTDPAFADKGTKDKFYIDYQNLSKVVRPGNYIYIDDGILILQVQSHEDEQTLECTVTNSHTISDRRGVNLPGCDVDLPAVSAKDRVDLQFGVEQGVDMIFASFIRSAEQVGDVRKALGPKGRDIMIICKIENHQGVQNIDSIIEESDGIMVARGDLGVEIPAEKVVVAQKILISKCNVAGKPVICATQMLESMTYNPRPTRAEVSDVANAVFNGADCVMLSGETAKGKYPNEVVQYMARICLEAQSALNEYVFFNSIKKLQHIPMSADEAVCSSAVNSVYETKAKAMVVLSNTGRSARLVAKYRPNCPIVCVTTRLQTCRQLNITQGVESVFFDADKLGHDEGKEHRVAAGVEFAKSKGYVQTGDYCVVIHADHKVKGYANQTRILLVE
#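 Purified LmPK (0.1 nM) with 0.5 mM PEP and 0.1 mM ADP in imidazole buffer pH 7.2 with MgCl2/KCl, 1 h at room temperature. ATP formed was read by luciferase luminescence and normalized to no-enzyme and uninhibited controls.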
# Cycloheximide cs: Cycloheximide Counterscreen for Small Molecule Inhibitors of Shiga Toxin; AID 2314, 2010; max response, %; 300,000 tested, 12% active; cell reporter, cycloheximide protein synthesis inhibition counterscreen; in the data active = max response mostly above about 13%, no sharp cut-off; inactive = mostly below about 14%; note: read at 38.3 µM for the half of the compounds with a filed dose; 0% is about no effect
# Pf growth 96h: Primary qHTS for delayed death inhibitors of the malarial parasite plastid, 96 hour incubation; P. falciparum luciferase reporter growth, 96 h; Potency, µM (titrated, usually from 28.7 µM), for the others: at the top dose activity change, negative = inhibition, most hits filed as inhibitors; 320,000 tested, 6.9% active; note: potency is the fitted concentration of half-maximal effect; % is set by controls: 0 for no effect and ±100 for the full control effect
#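 Readout is luminescence from an integrated firefly luciferase in P. falciparum. Red cells, 2% hematocrit and 0.05% parasitemia final, were cultured with compound through two parasite generations (96 hours) at 37 C, 5% CO2.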
# Pf growth 48h: Primary qHTS for delayed death inhibitors of the malarial parasite plastid, 48 hour incubation; P. falciparum luciferase growth in erythrocytes, 48 h; Potency, µM (doses to about 28.7 µM), inactives show at the top dose activity change, negative = inhibition, hits mostly inhibitors; 310,000 tested, 5.9% active; note: potency is the fitted concentration of half-maximal effect; % is set by controls: 0 for no effect and ±100 for the full control effect
#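 A one-generation exposure of luciferase-tagged malaria parasites in RPMI 1640/Albumax erythrocyte culture, 37 C and 5% CO2. Inhibition is inferred from decreased luminescence after adding detection reagent.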
# Shiga toxin inh: A qHTS for Small Molecule Inhibitors of Shiga Toxin; Vero cells, Shiga toxin protein synthesis inhibition reporter; inhibition, % at 38.7 µM; 290,000 tested, 9.2% active; in the data active = inhibition mostly above about 28%, no sharp cut-off; inactive = mostly below about 43%; note: 0% is about no effect
# Active calls of the source: *; i = inactive; ? = inconclusive; nt = no result given; [ ] = remark or other dose. Rows were chosen to be rich in hits. Some 22% of all compounds tested hit in one or more screens of this group. Unless noted, calls come from the whole dose curve; as a rule, active = well fitted inhibition curve with a large enough effect; inconclusive = small, poorly fitted or top-dose-only effect, or another doubt; inactive = no such curve, though single readings can be large or run the other way.
SMILES,LmPK inhibitor,Cycloheximide cs,Pf growth 96h,Pf growth 48h,Shiga toxin inh
CCOc1cc(C)c(Cl)cc1S(=O)(=O)N1CCCC1,2.6%,-1.4,0.928µM*,-16.0%,-4.6
COc1cc(/C=N/NC(=O)c2cccc(C(=O)N/N=C/c3ccc(O)c(OC)c3)n2)ccc1O,1.5%,9.6,-2.2%,-5.0%,19.2
CC1(C)Oc2ccc(NC(=O)C3COc4ccccc4O3)cc2O1 (configuration not stated),?,34.9*,12.2%,32.7%,72.4
Cc1ccccc1NC(=O)Nc1nnc(Cc2ccc([N+](=O)[O-])cc2)s1,-1.0%,-2.3,0.0%,-6.2%,-13.4
O=C(OCC(=O)N1CCc2ccccc21)c1nc(Cl)ccc1Cl,-0.1%,7.8,47.7%,6.3%,3.4
O=C(CNc1cccc2ccccc12)N/N=C/C(Br)=C/c1ccccc1,3.7%,-2.1,14.7%,6.6%,-7.6
CCN(CC)S(=O)(=O)c1ccc2[nH]c(=O)cc(C(=O)Nc3ccccc3N3CCOCC3)c2c1,nt,nt,30.3%,-1.4%,nt
O=C(Nc1cccc(S(=O)(=O)N2CCCCCC2)c1)C1CCC1,nt,nt,13.1µM*,?,nt
O=c1nc2s/c(=C\c3ccc(-c4ccccc4[N+](=O)[O-])o3)c(=O)n2nc1-c1ccccc1,-1.2%,9.8,21.7%,1.4%,5.3
O=C(CNC(=O)c1ccco1)Nc1ccncc1,nt,nt,-1.6%,3.1%,nt
COc1ccccc1/C=C1\SC(=S)N(CCC(=O)Nc2cccc(O)c2)C1=O,-2.2%,17.4*,259.9%,?,26.8*
CC(OC(=O)Cc1ccc(Cl)cc1)C(=O)NC1CCCCC1C (configuration not stated),nt,nt,43.6%,-7.9%,nt
CCCn1c(SCC(=O)N2CCCCC2)nnc1C(C)C,0.7%,14.7*,13.5%,13.6%,43.3*
COCCNC(=O)C1=NOC(Cn2cc(C#N)c(=O)n(C)c2=O)C1 (configuration not stated),0.2%,-13.1,0.0%,?,-18.1
CCn1c(-c2cc(-c3ccccc3OC)nc3ccccc23)n[nH]c1=S,-11.7%,-6.4,3.29µM*,2.62µM*,-6.8
Cc1ccc(NC(=O)Nc2cccc([N+](=O)[O-])c2)cc1F,0.1%,31.1*,?,11.8%,53.9*
O=C(Nc1ccc(N2CCCCC2)c(C(=O)O)c1)c1ccco1,2.5%,7.5,?,36.0%,15.1
COc1ccccc1C(=O)COC(=O)c1cc([N+](=O)[O-])ccc1N1CCOCC1,nt,nt,?,4.65µM*,nt
O=C(Nc1ccncc1NC(=O)c1cccc([N+](=O)[O-])c1)c1cccc([N+](=O)[O-])c1,-2.7%,3.0,2.33µM*,?,22.3
CO[C@H]1C[C@@H]2CC[C@@H](C)[C@@](O)(O2)C(=O)C(=O)N2CCCC[C@H]2C(=O)OC([C@H](C)C[C@@H]2CC[C@@H](O)[C@H](OC)C2)CC(=O)[C@H](C)/C=C(\C)[C@@H](O)[C@@H](OC)C(=O)[C@H](C)C[C@H](C)/C=C/C=C/C=C/1C (some centres not stated),nt,8.1,nt,nt,11.5
CC1CCN(C(=O)c2ccc3c(c2)OCCO3)CC1,-0.4%,46.4*,nt,-16.5%,55.3*
COC(=O)c1c(N2C(=O)Nc3ccccc3N2O)sc(C)c1C,-0.9%,-2.1,5.22µM*,3.6%,-1.9
Cc1ccc(-c2nc(-c3ccncc3)no2)c(Cl)c1,-4.0%,34.8*,-29.4%,93.4%,nt
O=C(CSc1ccc(-c2cccc([N+](=O)[O-])c2)nn1)N1CCCCCC1,-3.8%,19.4*,?,2.6%,33.2
CC/S(=N\S(=O)(=O)c1ccc(C)cc1)c1ccccc1 (configuration not stated),-0.2%,10.2,0.1%,16.6%,2.4
SMILES,LmPK inhibitor,Cycloheximide cs,Pf growth 96h,Pf growth 48h,Shiga toxin inh
Cc1ccc(NC(=O)C2CCCN(C(=O)c3ccc(Cl)cc3)C2)cc1 (configuration not stated),3.0%,47.7,45.2%,10.6%,69.7*
O=S(=O)(c1cccc(F)c1)N1CCN(Cc2cc3c(cc2Br)OCCO3)CC1,nt,nt,?,9.28µM*,nt
COc1ccc(CC(=O)N/N=C(/C)CC(=O)N(C)c2ccccc2)cc1,-1.2%,8.4,55.9%,13.1%,34.6
COC(=O)c1ccc(COc2cccc(OC)c2)o1,1.0%,21.7*,nt,43.0%,57.6*
Cc1ccc2c(c1)CNc1ccccc1O2,7.2%,12.7*,-3.5%,nt,45.4
Cc1cccc(C)c1NC(=O)CNC(=O)c1ccc(NS(=O)(=O)c2ccc3[nH]c(=O)[nH]c3c2)cc1,nt,nt,-0.3%,1.9%,nt
COC(=O)[C@H](C)NC(=O)NC(C)CCc1ccccc1 (some centres not stated),3.0%,-5.7,nt,-15.7%,-16.3
CCc1cccc(CC)c1NC(=O)COC(=O)c1cccc(-c2ccc(OC(C)=O)cc2)c1,2.8%,-3.7,?,-28.8%,-4.7
COc1ccc(OC)c(NC(=S)NC(=O)c2ccc(Br)o2)c1,-5.5%,0.5,20.3%,20.1%,-29.4
Cc1cc2oc(=O)c(CC(=O)NCCCN(C)C)c(C)c2c2occ(C(C)(C)C)c12,-5.1%,-5.5,1.85µM*,2.62µM*,16.5
COc1ccc(-c2cn3c4c(sc3n2)CCCC4)cc1,6.1%,35.6*,-22.9%,nt,36.4
O=C(NCCNc1ccc([N+](=O)[O-])cc1)c1ccc(Cl)cc1,9.3%[11.5 µM],-3.4,30.5%,?,24.9
O=C(CCl)N1N=C(c2ccco2)CC1c1ccco1 (configuration not stated),3.2%,-0.1,13.1µM*,13.1µM*,-3.6
Cc1cc(C(=O)NC(C)C2CCCO2)c(C)o1 (configuration not stated),0.8%,-2.4,-21.0%,-1.7%,-10.0
CC(C)(C)c1ccccc1NC(=O)CN1C(=O)NC(Cc2ccccc2)C1=O (configuration not stated),nt,nt,?,1.1%,nt
CCc1ccc(C2=NN(C(C)=O)C(c3ccco3)C2)cc1 (configuration not stated),15.8µM*,34.2*,-5.4%,51.6%,78.6*
CC[C@]1(c2ccccc2OC)ON(c2ccccc2C(F)(F)F)C1=O,nt,nt,0.415µM*,0.522µM*,nt
COc1ccc(OC)c(S(=O)(=O)NCC(c2ccc3c(c2)OCO3)N2CCOCC2)c1 (configuration not stated),nt,nt,-3.2%,?,nt
O=C(Nc1ccc(CCC(=O)N2CCCC2)cc1)c1ncn[nH]1,-10.0%,-2.0,53.4%,-14.3%,-6.0
CCN(CC)c1cc2nc(C)n(Cc3ccccc3)c(=O)c2cc1NC(=O)C1CC1,1.9%,-2.2,18.4%,7.38µM*,1.2
COCc1cc(=O)n2[nH]c(-c3ccccc3)cc2n1,2.1%,23.3*,18.4%,nt,30.2
O=C(NNC(=O)C1CCCCC1)c1ccc(Br)cc1,5.9%,12.5,-3.3%,60.8%,42.3
